Test results published in PubChem BioAssay (Tox21).
Records with an inconclusive call do not appear. Calls of active or inactive are those of the source. Unless noted, calls follow the shape of the full dose curve.

Legend:
[1] = Nuclear factor erythroid 2-related factor 2/antioxidant responsive element (Nrf2/ARE) small molecule agonists: qHTS cell viability counter screen in human keratinocytes (AID 1919968; active = well fitted curve in the direction sought with a large enough effect in the repeat runs; an effect the other way counts as inactive or inconclusive; also: nearly all actives have a fitted effect of over 55% in size)
Outline: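 KeratinoSens HaCaT cells, 1,500/well, preincubated 5 h, then exposed to compounds in DMSO for 23 h at 37 C/5% CO2. Viability read as CellTiter-Fluor fluorescence after 1 h, in the same wells as the ARE-luciferase read.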

[2] = Nuclear factor erythroid 2-related factor 2/antioxidant responsive element (Nrf2/ARE) small molecule agonists: luciferase reporter gene qHTS assay in human keratinocytes (AID 1919969); also: nearly all actives have a fitted effect of over 35% in size
[3] = molecular target: Gonadotropin-releasing hormone receptor (Homo sapiens) (UniProt P30968); test: Human gonadotropin-releasing hormone receptor (GnRHR) small molecule agonists, calcium flux assay in GnRHR-HEK293 cells (AID 1920063); also: nearly all actives have a fitted effect of over 35% in size
Chain of Gonadotropin-releasing hormone receptor (Homo sapiens) (P30968 whole entry, looked up): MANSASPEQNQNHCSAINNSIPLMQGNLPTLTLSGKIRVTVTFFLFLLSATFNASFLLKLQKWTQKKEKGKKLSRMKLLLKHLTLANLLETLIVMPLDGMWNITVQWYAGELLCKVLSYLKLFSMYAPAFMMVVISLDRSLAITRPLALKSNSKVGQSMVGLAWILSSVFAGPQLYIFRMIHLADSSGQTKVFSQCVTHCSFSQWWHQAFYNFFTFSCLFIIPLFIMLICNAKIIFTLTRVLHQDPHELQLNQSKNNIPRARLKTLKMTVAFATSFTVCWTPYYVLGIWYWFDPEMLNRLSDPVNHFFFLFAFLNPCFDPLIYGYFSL
Outline: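 HEK293 cells stably expressing human GnRHR were dye-loaded for 1 h at 37 C. Compound was added in agonist mode and fluorescence (Ex/Em 480/540) recorded kinetically for 3 min. Fifteen concentrations, triplicates.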

[4] = molecular target: KiSS-1 receptor (Homo sapiens) (UniProt Q969F8); test: Human kisspeptin (KISS1R) small molecule agonists, calcium flux assay in KISS1R-HEK293 cells (AID 1920064; active = well fitted curve in the direction sought with a large enough effect in the repeat runs; an effect the other way counts as inactive or inconclusive)
Chain of KiSS-1 receptor (Homo sapiens) (Q969F8 whole entry, looked up): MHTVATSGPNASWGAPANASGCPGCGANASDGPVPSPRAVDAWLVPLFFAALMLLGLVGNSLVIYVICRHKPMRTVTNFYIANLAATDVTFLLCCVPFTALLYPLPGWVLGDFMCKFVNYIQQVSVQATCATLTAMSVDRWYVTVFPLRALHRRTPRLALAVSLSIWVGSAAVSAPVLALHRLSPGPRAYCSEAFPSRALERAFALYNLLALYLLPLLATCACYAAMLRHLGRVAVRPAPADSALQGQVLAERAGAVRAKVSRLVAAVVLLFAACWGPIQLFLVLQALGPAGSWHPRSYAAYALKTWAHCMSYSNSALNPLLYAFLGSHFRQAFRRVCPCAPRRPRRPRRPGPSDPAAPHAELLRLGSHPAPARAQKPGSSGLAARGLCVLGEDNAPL
Outline: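 HEK293 cells stably expressing human KISS1R were loaded with calcium dye for 1 h at 37 C, then given compound; fluorescence (Ex/Em 480/540) was read kinetically for 3 min. Fifteen concentrations, triplicate.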

[5] = G protein-coupled receptor (GPCR) small molecule agonists, calcium flux assay: HEK293 wild type cell line counter screen (AID 1920065)
Outline: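 Wild-type HEK293 cells plated 18 h, loaded with calcium dye 1 h at 37 C, then compounds added in agonist mode (ATP as positive control). Kinetic fluorescence Ex/Em 480/540 recorded 3 min at 1 sec intervals; 15 concentrations, triplicate.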

[6] = p53 small molecule agonists, cell-based qHTS assay with human liver microsomes (AID 1963577)
Outline: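 Cells carrying a p53-responsive bla reporter were rested 5 h (37 C, 5% CO2) before compound transfer. Human liver microsomes plus NADPH, 0.5 mg/mL final apiece, supplied metabolism during the 16 h 37 C exposure.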

[7] = p53 small molecule agonists, cell-based qHTS assay with rat liver microsomes (AID 1963578)
Outline: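 Fluorescence from a beta-lactamase reporter under a p53 response element was measured after cells had been incubated 16 h at 37 C with test compound and rat liver microsomes plus NADPH (0.5 mg/mL final each).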

[8] = p53 small molecule agonists, cell-based qHTS assay with human liver microsomes: qHTS cell viability counter screen (AID 1963579); also: nearly all actives have a fitted effect of over 45% in size
Outline: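 Seed p53RE-bla cells at 4,000 per well; incubate 5 h at 37 C; add compound, human liver microsomes and NADPH; incubate 16 h at 37 C; add CellTiter-Glo; after 30 min at room temperature, read luminescence.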

[9] = p53 small molecule agonists, cell-based qHTS assay with rat liver microsomes: qHTS cell viability counter screen (AID 1963580); also: nearly all actives have a fitted effect of over 45% in size
Outline: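 HCT-116 p53RE-bla, 4,000 cells/well, 5 h pre-incubation; cpd + rat liver microsomes 0.5 mg/mL + NADPH 0.5 mg/mL (final); 16 h, 37 C; CellTiter-Glo, 30 min RT; luminescence.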

[10] = p53 small molecule agonists, cell-based qHTS assay: qHTS cell viability counter screen (AID 1963581); also: nearly all actives have a fitted effect of over 45% in size
Outline: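 p53RE-bla HCT-116 cells, compounds added 5 h after plating and incubated 16 h at 37 C. Cytotoxicity measured in the same wells as intracellular ATP by CellTiter-Glo luminescence after 30 min at room temperature.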

[11] = p53 small molecule agonists, cell-based qHTS assay (AID 1963582; active = well fitted activation curve with a large enough effect in the signal ratio in the repeat runs, not every such curve was filed as active; the % refers to the signal ratio)
Outline: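 p53RE-bla reporter cells, compounds added in DMSO after 5 h plating, incubated 16 h at 37 C. Beta-lactamase read via 2 h room-temperature LiveBLAzer B/G FRET substrate, fluorescence intensity.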

[12] = molecular target: 5-hydroxytryptamine receptor 2A (Homo sapiens) (UniProt P28223); test: 5-hydroxytryptamine receptor 2A (HTR2A) small molecule antagonists, cell-based qHTS assay (AID 1963586); also: nearly all actives have a fitted effect of over 45% in size
Chain of 5-hydroxytryptamine receptor 2A (Homo sapiens) (P28223 whole entry, looked up): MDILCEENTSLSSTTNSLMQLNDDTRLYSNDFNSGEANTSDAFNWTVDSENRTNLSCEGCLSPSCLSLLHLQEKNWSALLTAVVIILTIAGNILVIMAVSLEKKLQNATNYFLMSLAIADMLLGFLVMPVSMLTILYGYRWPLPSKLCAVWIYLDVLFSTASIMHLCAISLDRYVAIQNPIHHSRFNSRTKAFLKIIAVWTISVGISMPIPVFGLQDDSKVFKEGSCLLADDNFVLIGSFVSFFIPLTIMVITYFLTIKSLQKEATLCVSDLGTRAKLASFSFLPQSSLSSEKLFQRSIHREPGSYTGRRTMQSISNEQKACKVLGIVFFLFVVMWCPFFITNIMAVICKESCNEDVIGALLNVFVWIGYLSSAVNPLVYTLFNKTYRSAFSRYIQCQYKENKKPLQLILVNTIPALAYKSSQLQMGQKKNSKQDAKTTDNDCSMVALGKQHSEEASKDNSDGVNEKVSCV
Outline: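 Antagonist-mode intracellular calcium assay: DOI (4 nM) added after 5 min compound pre-incubation at room temperature to dye-loaded HTR2A-CHO cells. Fluorescence followed for 3 min, sampled every second.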

[13] = molecular target: 5-hydroxytryptamine receptor 2A (Homo sapiens) (UniProt P28223); test: 5-hydroxytryptamine receptor 2A (HTR2A) small molecule agonists, cell-based qHTS assay (AID 1963587); also: nearly all actives have a fitted effect of over 30% in size
Outline: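 Kinetic calcium-flux fluorescence (2 min, 1 sec intervals) after compound addition in agonist mode. HTR2A-CHO cells were cultured 18 h, then dye-loaded 1 h at 37 C.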

[14] = molecular target: Muscarinic acetylcholine receptor M1 (Homo sapiens) (UniProt P11229); test: Cholinergic receptor muscarinic 1 (CHRM1) small molecule antagonists, cell-based qHTS assay (AID 1963588); also: nearly all actives have a fitted effect of over 40% in size
Chain of Muscarinic acetylcholine receptor M1 (Homo sapiens) (P11229 whole entry, looked up): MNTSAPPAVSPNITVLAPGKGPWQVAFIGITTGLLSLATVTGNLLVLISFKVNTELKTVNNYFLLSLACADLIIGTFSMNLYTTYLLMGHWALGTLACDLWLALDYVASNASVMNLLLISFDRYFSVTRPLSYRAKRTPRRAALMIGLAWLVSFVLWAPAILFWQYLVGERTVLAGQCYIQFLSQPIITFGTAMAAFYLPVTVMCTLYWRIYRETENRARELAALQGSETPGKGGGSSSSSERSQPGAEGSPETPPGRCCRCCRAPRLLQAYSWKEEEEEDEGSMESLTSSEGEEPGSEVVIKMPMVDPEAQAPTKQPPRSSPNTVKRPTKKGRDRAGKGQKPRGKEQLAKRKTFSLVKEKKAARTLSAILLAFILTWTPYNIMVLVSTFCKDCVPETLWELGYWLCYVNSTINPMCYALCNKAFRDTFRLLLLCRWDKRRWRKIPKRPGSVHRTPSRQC
Outline: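 CHRM1-CHO calcium-flux assay, antagonist mode. Cells were seeded 18 h, dye-loaded 1 h at 37 C and given compound for 5 min at RT, then acetylcholine was added at 50nM. FDSS fluorescence was read 3 min; 15 concentrations, three runs.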

[15] = molecular target: Muscarinic acetylcholine receptor M1 (Homo sapiens) (UniProt P11229); test: Cholinergic receptor muscarinic 1 (CHRM1) small molecule agonists, cell-based qHTS assay (AID 1963589); also: nearly all actives have a fitted effect of over 35% in size
Outline: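 CHO cells stably expressing human CHRM1 were loaded with calcium dye for 1 h at 37 C, then compound was added in agonist mode. Intracellular calcium fluorescence was followed kinetically at 1 s intervals. Fifteen concentrations were tested in three independent runs.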

[16] = cAMP Responsive Elements (CRE) small molecule agonists, cell-based qHTS assay (AID 1963590)
Outline: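 CRE-bla HEK 293T cells, 2,000/well in DMEM with 10% dialyzed FBS and 25 mM HEPES, pre-incubated 18 h at 37 C, then exposed to compound 3 h at 37 C. Beta-lactamase reporter read with LiveBLAzer B/G FRET substrate after 2 h at room temperature.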

[17] = cAMP Responsive Elements (CRE) small molecule antagonists, cell-based qHTS assay (AID 1963591; active = well fitted inhibition curve with a large enough effect in the signal ratio in the repeat runs, not every such curve was filed as active; the % refers to the signal ratio)
Outline: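 CRE-bla HEK293T cells plated 18 h, then given compound plus NKH477 at 0.25 uM final for 3 h at 37C. Beta-lactamase reporter read with LiveBLAzer B/G FRET substrate after 2 h at room temperature.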

[18] = molecular target: Beta-2 adrenergic receptor (Homo sapiens) (UniProt P07550); test: Adrenergic beta2 receptor (ADRB2) small molecule antagonists, cell-based qHTS assay (AID 1963592); also: series mostly up to about 92 µM; nearly all actives have a fitted effect of over 50% in size
Chain of Beta-2 adrenergic receptor (Homo sapiens) (P07550 whole entry, looked up): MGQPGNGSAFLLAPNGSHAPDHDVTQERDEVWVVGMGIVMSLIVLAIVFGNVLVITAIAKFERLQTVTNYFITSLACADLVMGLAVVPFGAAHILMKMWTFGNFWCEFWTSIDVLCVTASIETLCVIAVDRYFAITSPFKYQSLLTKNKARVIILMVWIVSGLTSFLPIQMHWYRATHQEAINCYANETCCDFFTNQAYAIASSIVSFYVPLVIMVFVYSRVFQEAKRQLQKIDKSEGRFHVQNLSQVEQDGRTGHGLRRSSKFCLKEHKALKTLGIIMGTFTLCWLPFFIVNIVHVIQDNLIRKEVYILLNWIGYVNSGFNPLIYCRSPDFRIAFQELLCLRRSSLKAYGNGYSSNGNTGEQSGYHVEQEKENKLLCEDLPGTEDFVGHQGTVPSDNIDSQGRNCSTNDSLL
Outline: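 Cells (CHO, stable ADRB2 overexpression) incubated 18-20hr at 37C; compounds added from DMSO; agonist mix (1nM isoproterenol, 100uM IBMX, 25uM Ro-20-1724) added; 0.5hr RT; d2-cAMP and anti-cAMP-cryptate added; 1hr RT; 665/615 nm read.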

[19] = molecular target: D(2) dopamine receptor (Homo sapiens) (UniProt P14416); test: Dopamine D2 receptor (DRD2) small molecule agonists, cell-based qHTS assay (AID 1963594); also: nearly all actives have a fitted effect of over 35% in size
Chain of D(2) dopamine receptor (Homo sapiens) (P14416 whole entry, looked up): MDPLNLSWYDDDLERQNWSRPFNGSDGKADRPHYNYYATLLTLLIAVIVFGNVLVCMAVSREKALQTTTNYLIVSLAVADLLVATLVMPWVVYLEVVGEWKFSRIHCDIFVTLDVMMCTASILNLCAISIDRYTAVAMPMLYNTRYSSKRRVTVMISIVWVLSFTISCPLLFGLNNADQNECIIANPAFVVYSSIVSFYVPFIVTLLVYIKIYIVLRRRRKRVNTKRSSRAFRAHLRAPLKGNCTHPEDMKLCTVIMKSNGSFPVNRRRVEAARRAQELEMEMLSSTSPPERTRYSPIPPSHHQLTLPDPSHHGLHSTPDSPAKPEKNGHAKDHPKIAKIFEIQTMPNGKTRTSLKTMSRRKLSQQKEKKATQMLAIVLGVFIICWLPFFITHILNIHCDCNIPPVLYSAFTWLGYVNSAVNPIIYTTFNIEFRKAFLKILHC
Outline: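 cAMP accumulation in DRD2-HEK293 cells measured by HTRF after 1 h detection; compounds added 10 min before NKH477 (200nM […]) forskolin-analogue stimulation, 30 min at room temperature, with Ro20-1724 present at 0.1 mM final.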

[20] = molecular target: D(2) dopamine receptor (Homo sapiens) (UniProt P14416); test: Dopamine D2 receptor (DRD2) small molecule antagonists, cell-based qHTS assay (AID 1963595; active = well fitted inhibition curve with a large enough effect in the signal ratio in the repeat runs, with a control signal flat; the % refers to the signal ratio)
Outline: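 In this cell-based antagonist screen, compounds act for 10 min at room temperature before a 30 min challenge with 12 nM quinpirole and 200 nM NKH477. cAMP is quantified by HTRF competition in DRD2-HEK293 cells containing 0.1 mM Ro20-1724.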
% is scaled to controls: 0 for no effect and ±100 for the full control effect.

OCCc1ccccc1
inactive: Potency [1] | Potency [2] | Potency [3] | Potency [4] | Potency [5] | Potency [6] | Potency [7] | Potency [8] | Potency [9] | Potency [10] | Potency [11] | Potency [12] | Potency [13] | Potency [14] | Potency [15] | Potency [16] | Potency [17] | Potency [18] | Potency [19] | Potency [20]

CC(CCl)OP(=O)(OC(C)CCl)OC(C)CCl (centres undefined)
inactive: Potency [1] | Potency [2] | Potency [3] | Potency [4] | Potency [5] | Potency [6] | Potency [7] | Potency [8] | Potency [9] | Potency [10] | Potency [11] | Potency [12] | Potency [13] | Potency [14] | Potency [15] | Potency [16] | Potency [17] | Potency [18] | Potency [19] | Potency [20]

NCCN
inactive: Potency [1] | Potency [2] | Potency [3] | Potency [4] | Potency [5] | Potency [6] | Potency [7] | Potency [8] | Potency [9] | Potency [10] | Potency [11] | Potency [12] | Potency [13] | Potency [14] | Potency [15] | Potency [16] | Potency [17] | Potency [18] | Potency [19] | Potency [20]

COc1ccc([C@@H]2CC(=O)c3c(O)cc(O[C@@H]4O[C@H](CO[C@@H]5O[C@@H](C)[C@H](O)[C@@H](O)[C@H]5O)[C@@H](O)[C@H](O)[C@H]4O)cc3O2)cc1OC
inactive: Potency [1] | Potency [2] | Potency [3] | Potency [4] | Potency [5] | Potency [6] | Potency [7] | Potency [8] | Potency [9] | Potency [10] | Potency [11] | Potency [12] | Potency [13] | Potency [14] | Potency [15] | Potency [16] | Potency [17] | Potency [18] | Potency [19] | Potency [20]

Cc1ncc[nH]1
inactive: Potency [1] | Potency [2] | Potency [3] | Potency [4] | Potency [5] | Potency [6] | Potency [7] | Potency [8] | Potency [9] | Potency [10] | Potency [11] | Potency [12] | Potency [13] | Potency [14] | Potency [15] | Potency [16] | Potency [17] | Potency [18] | Potency [19] | Potency [20]

CCCCCCCC/C=C\CCCCCCCC(=O)O
inactive: Potency [1] | Potency [2] | Potency [3] | Potency [4] | Potency [5] | Potency [6] | Potency [7] | Potency [8] | Potency [9] | Potency [10] | Potency [11] | Potency [12] | Potency [13] | Potency [14] | Potency [15] | Potency [16] | Potency [17] | Potency [18] | Potency [19] | Potency [20]

O=C(O)c1ccc(O)cc1
inactive: Potency [1] | Potency [2] | Potency [3] | Potency [4] | Potency [5] | Potency [6] | Potency [7] | Potency [8] | Potency [9] | Potency [10] | Potency [11] | Potency [12] | Potency [13] | Potency [14] | Potency [15] | Potency [16] | Potency [17] | Potency [18] | Potency [19] | Potency [20]

CCNc1cccc(C)c1
inactive: Potency [1] | Potency [2] | Potency [3] | Potency [4] | Potency [5] | Potency [6] | Potency [7] | Potency [8] | Potency [9] | Potency [10] | Potency [11] | Potency [12] | Potency [13] | Potency [14] | Potency [15] | Potency [16] | Potency [17] | Potency [18] | Potency [19]

CCCCCCCCCCCCS
inactive: Potency [1] | Potency [2] | Potency [3] | Potency [4] | Potency [5] | Potency [6] | Potency [7] | Potency [8] | Potency [9] | Potency [10] | Potency [11] | Potency [12] | Potency [13] | Potency [14] | Potency [15] | Potency [16] | Potency [17] | Potency [18] | Potency [19] | Potency [20]

C[Si](C)(C)N[Si](C)(C)C
inactive: Potency [1] | Potency [2] | Potency [3] | Potency [4] | Potency [5] | Potency [6] | Potency [7] | Potency [8] | Potency [9] | Potency [10] | Potency [11] | Potency [12] | Potency [13] | Potency [14] | Potency [15] | Potency [16] | Potency [17] | Potency [18] | Potency [19] | Potency [20]

Cc1ccccc1Cl
inactive: Potency [1] | Potency [2] | Potency [3] | Potency [4] | Potency [5] | Potency [6] | Potency [7] | Potency [8] | Potency [9] | Potency [10] | Potency [11] | Potency [12] | Potency [13] | Potency [14] | Potency [15] | Potency [16] | Potency [17] | Potency [18] | Potency [19] | Potency [20]

CC(=O)N[C@@H](CS)C(=O)O
inactive: Potency [1] | Potency [2] | Potency [3] | Potency [4] | Potency [5] | Potency [6] | Potency [7] | Potency [8] | Potency [9] | Potency [10] | Potency [11] | Potency [12] | Potency [13] | Potency [14] | Potency [15] | Potency [16] | Potency [17] | Potency [18] | Potency [19] | Potency [20]

C=CCNCC=C
inactive: Potency [1] | Potency [2] | Potency [3] | Potency [4] | Potency [5] | Potency [6] | Potency [7] | Potency [8] | Potency [9] | Potency [10] | Potency [11] | Potency [12] | Potency [13] | Potency [14] | Potency [15] | Potency [16] | Potency [17] | Potency [18] | Potency [19] | Potency [20]

CCCCCCCCCCCCCC(=O)OC(C)C
inactive: Potency [1] | Potency [2] | Potency [3] | Potency [4] | Potency [5] | Potency [6] | Potency [7] | Potency [8] | Potency [9] | Potency [10] | Potency [11] | Potency [12] | Potency [13] | Potency [14] | Potency [15] | Potency [16] | Potency [17] | Potency [18] | Potency [19] | Potency [20]

CCc1ccccc1CC
inactive: Potency [1] | Potency [2] | Potency [3] | Potency [4] | Potency [5] | Potency [6] | Potency [7] | Potency [8] | Potency [9] | Potency [10] | Potency [11] | Potency [12] | Potency [13] | Potency [14] | Potency [15] | Potency [16] | activity change, negative = inhibition [17] 3.92% [at 18.9 µM] | activity change, negative = inhibition [18] -5.37% [at 19 µM] | Potency [19] | Potency [20]
